Results filed as inconclusive are left out. Activity calls are given as the source filed them. The calls were made as follows, unless noted: active = hit-call score of the fitted dose curve at least 0.9, where 1 is the maximum; inactive = score below 0.9.
Tests used:
[1] = target: Paired box protein Pax-6 (Homo sapiens) (UniProt P26367); assay: ATG_Pax6_CIS: Attagene CIS-FACTORIAL HepG2 Assay for human Paired Box 6 (PAX6) (AID 2282956); conditions: HepG2 CIS-FACTORIAL PAX6 reporter transcription, RNA readout; actives raise or lower the signal
Procedure, shortened: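 Multiplexed cis-reporter HepG2 system; 24 h treatment; reporter mRNA read by RT-PCR/CE fluorescence; bidirectional fit vs DMSO.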

[2] = ATG_PPRE_CIS: Attagene CIS-FACTORIAL HepG2 Assay for human Peroxisome Proliferator-activated Response Element (PPRE) (AID 2282958); conditions: HepG2 PPRE cis-element reporter, Attagene transcription factor profiling; actives raise or lower the signal
Procedure, shortened: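 HepG2 cells transiently transfected with multiplexed cis-element reporter units measure endogenous transcription factor activity. After 24 h compound exposure, reporter mRNA is quantified by RT-PCR, 6-FAM labeling, HpaI digestion and capillary electrophoresis; bidirectional fits are made against DMSO baseline.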

[3] = ATG_RORE_CIS: Attagene CIS-FACTORIAL HepG2 Assay for human RAR-related Orphan Receptor Element (RORE) (AID 2282959); conditions: HepG2 Attagene cis-factorial RORE reporter, mRNA; actives raise or lower the signal
Procedure, shortened: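 HepG2 cells transiently transfected with multiple cis-element reporter transcription units, exposed to chemical for 24 h. Reporter mRNA quantified by RT-PCR, 6-FAM primer-extension labeling, HpaI digestion and capillary electrophoresis; bidirectional fit versus DMSO baseline.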

[4] = ATG_Sox_CIS: Attagene CIS-FACTORIAL HepG2 Assay for human SRY-box transcription factor (SOX) (AID 2282960); conditions: HepG2 Attagene cis-factorial SOX reporter, mRNA; actives raise or lower the signal
Procedure, shortened: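 HepG2 cells transiently transfected with cis-element-driven multiple reporter transcription units, dosed 24 h; reporter mRNA measured by RT-PCR, FAM labelling, HpaI digestion and capillary electrophoresis. Bidirectional fit versus DMSO baseline.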

[5] = target: Transcription factor Sp1 (Homo sapiens) (UniProt P08047); assay: ATG_Sp1_CIS: Attagene CIS-FACTORIAL HepG2 Assay for human Specificity Protein 1 (Sp1) (AID 2282961); conditions: HepG2 Sp1 cis-reporter transcription, actives raise or lower the signal
Procedure, shortened: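 HepG2 cells transiently transfected with multiple reporter transcription units driven by cis-regulatory elements; Sp1-responsive reporter mRNA measured 24 h after dosing by RT-PCR and capillary electrophoresis fluorescence, fitted bidirectionally against DMSO baseline.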

[6] = ATG_SREBP_CIS: Attagene CIS-FACTORIAL HepG2 Assay for human Sterol Regulatory Element Binding (SREBP) (AID 2282962); conditions: HepG2 Attagene cis-factorial SREBP reporter, mRNA; actives raise or lower the signal
Procedure, shortened: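 mRNA induction of transfected cis-promoter reporters in HepG2 cells, 24 h post-dose. Detection: RT-PCR with 6-FAM-labelled products, HpaI digest, capillary electrophoresis. DMSO served as negative control and baseline.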

[7] = target: Signal transducer and activator of transcription 3 (Homo sapiens) (UniProt P40763); assay: ATG_STAT3_CIS: Attagene CIS-FACTORIAL HepG2 Assay for human Signal Transducer and Activator of Transcription 3 (STAT3) (AID 2282963); conditions: HepG2, Attagene cis-factorial STAT3 reporter transcription; actives raise or lower the signal
Procedure, shortened: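 Values derive from bidirectional fits relative to DMSO of reporter mRNA levels, measured by RT-PCR with capillary electrophoresis, in HepG2 cells carrying transiently transfected cis-regulated reporter units and exposed 24 h.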

[8] = ATG_TA_CIS: Attagene CIS-FACTORIAL HepG2 Assay for human TA Basal Promoter (AID 2282964); conditions: HepG2 Attagene CIS-factorial TA basal promoter reporter; actives raise or lower the signal
Procedure, shortened: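 Background-control readout: TA basal promoter reporter mRNA, fitted in both directions relative to DMSO. Measured by RT-PCR and capillary electrophoresis 24 hours after treating HepG2 human liver cells transiently carrying multiplexed cis-regulated reporter constructs.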

[9] = ATG_TCF_b_cat_CIS: Attagene CIS-FACTORIAL HepG2 Assay for human T-Cell-Factor with beta-catenin (TCF/b-cat) (AID 2282965); conditions: HepG2 TCF/beta-catenin cis-reporter transcription, actives raise or lower the signal
Procedure, shortened: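 HepG2, transient MRTU transfection, cis-element-driven reporters (endogenous TFs). 24 h compound exposure. Readout: reporter mRNA by RT-PCR + 6-FAM primer extension, HpaI digest, capillary electrophoresis. Gain/loss fit vs DMSO baseline.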

[10] = ATG_TAL_CIS: Attagene CIS-FACTORIAL HepG2 Assay for human TAL Basal Promoter (AID 2282966); conditions: HepG2 Attagene cis-factorial TAL promoter reporter; actives raise or lower the signal;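 also: background control endpoint measuring basal TAL promoter reporter mRNA not a specific factor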
Procedure, shortened: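 Fluorescence of labelled reporter cDNA fragments, resolved by capillary electrophoresis, gave the readout. Human HepG2 liver cells carried transiently transfected cis-element reporter units and were treated for 24 hours; activity was fitted bidirectionally against DMSO.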

[11] = ATG_TGFb_CIS: Attagene CIS-FACTORIAL HepG2 Assay for human Transforming Growth Factor (TGF) (AID 2282967); conditions: HepG2 Attagene CIS TGFb reporter, mRNA transcription; actives raise or lower the signal
Procedure, shortened: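 Endogenous TGFB1-linked transcription factor activity read as reporter mRNA via RT-PCR and capillary electrophoresis, 24 h after dosing transiently transfected HepG2 cells. Gain or loss of signal fitted relative to DMSO.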

[12] = ATG_VDRE_CIS: Attagene CIS-FACTORIAL HepG2 Assay for human Vitamin D Receptor Element (VDRE) (AID 2282968); conditions: HepG2 VDRE cis-reporter transcription, actives raise or lower the signal
Procedure, shortened: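 Cell-based multiplexed reporter format in human liver HepG2 cells, 24 h post-dose. Fluorescence from capillary electrophoresis of reporter cDNA gives the signal, with DMSO as negative control and baseline.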

[13] = target: Nuclear receptor subfamily 1 group I member 3 (Homo sapiens) (UniProt Q14994); assay: ATG_CAR_TRANS: Attagene TRANS-FACTORIAL HepG2 Assay for human Constitutive Androstane Receptor (CAR) (AID 2282969; active = hit-call score of the fitted dose curve at least 0.9, where 1 is the maximum;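 also: activators raise reporter mRNA above DMSO so AC50 marks induction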); conditions: HepG2 Attagene TRANS-FACTORIAL CAR reporter
Procedure, shortened: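 HepG2 cells transiently transfected with GAL4-UAS reporter units; TRANS format reads activity of exogenous chimeric NR-Gal4 protein. After 24 h dosing, reporter mRNA quantified by RT-PCR, 6-FAM labelling and capillary electrophoresis; gain of signal fitted against DMSO.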

[14] = target: X-box-binding protein 1 (Homo sapiens) (UniProt P17861); assay: ATG_Xbp1_CIS: Attagene CIS-FACTORIAL HepG2 Assay for human X-box Binding Protein 1 (XBP1) (AID 2282972); conditions: HepG2 XBP1 cis-element reporter, Attagene multiplex; actives raise or lower the signal
Procedure, shortened: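 Fluorescence-labelled cDNA fragments from reporter transcripts, separated by capillary electrophoresis, give the signal. Source: HepG2 cells transfected with promoter-driven reporter units, harvested 24 h post-dose. DMSO served as reference for bidirectional curve fitting.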

[15] = ATG_M_19_TRANS: Attagene TRANS-FACTORIAL HepG2 Assay for M19 Transcription Factor (Internal Marker) (AID 2282974; active = hit-call score of the fitted dose curve at least 0.9, where 1 is the maximum); conditions: HepG2 Attagene TRANS-FACTORIAL M19 internal marker reporter
Procedure, shortened: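 HepG2 cells transiently transfected with multiple GAL4-UAS reporter transcription units were exposed to chemicals for 24 h. Reporter mRNA was read by RT-PCR, 6-FAM primer extension, HpaI digestion and capillary electrophoresis; gain of signal fitted relative to DMSO.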

[16] = ATG_PXRE_CIS: Attagene CIS-FACTORIAL HepG2 Assay for human Pregnane X Receptor Element (PXRE) (AID 2282957); conditions: HepG2 Attagene CIS-FACTORIAL PXRE reporter, mRNA; actives raise or lower the signal
Procedure, shortened: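 Transfect HepG2 with MRTUs (cis promoter elements); dose chemical, incubate 24 h; isolate RNA, RT with oligo(dT), PCR, 6-FAM label, HpaI cut, CE. Gain/loss fit vs DMSO.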

[17] = ATG_GAL4_TRANS: Attagene TRANS-FACTORIAL HepG2 Assay for GAL4 (Internal Marker) (AID 2282976; active = hit-call score of the fitted dose curve at least 0.9, where 1 is the maximum); conditions: HepG2 Attagene TRANS GAL4 internal marker reporter
Procedure, shortened: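 First, HepG2 cells were transfected with reporter units under GAL4-UAS control. Next, they were treated with chemical for 24 h. Finally, RNA was reverse-transcribed, PCR-amplified, FAM-labelled and resolved by capillary electrophoresis, with induction scored against DMSO.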

[18] = target: Steroid hormone receptor ERR1 (Homo sapiens) (UniProt P11474); assay: ATG_ERRa_TRANS: Attagene TRANS-FACTORIAL HepG2 Assay for human Estrogen-Related Receptor alpha (ERRa) (AID 2282971; active = hit-call score of the fitted dose curve at least 0.9, where 1 is the maximum); conditions: HepG2 Attagene TRANS reporter, ERRa transactivation
Procedure, shortened: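 Reporter transcript induction was quantified by RT-PCR and capillary electrophoresis of FAM-labelled, HpaI-cut products after 24 h treatment of HepG2 cells carrying transiently transfected GAL4-UAS reporter units and an exogenous ERRa-Gal4 fusion; activity scored as increase over DMSO.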

[19] = target: Estrogen receptor (Homo sapiens) (UniProt P03372); assay: ATG_ERa_TRANS: Attagene TRANS-FACTORIAL HepG2 Assay for human Estrogen Receptor alpha (ERa) (AID 2282970; active = hit-call score of the fitted dose curve at least 0.9, where 1 is the maximum); conditions: HepG2 Attagene TRANS ERa GAL4 reporter, mRNA
Procedure, shortened: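 Human liver HepG2, transient transfection of multiple GAL4-UAS reporter units; TRANS format (exogenous NR-Gal4 chimera). 24 h dosing. Readout: reporter mRNA, RT-PCR, 6-FAM primer extension, HpaI digest, capillary electrophoresis. Positive direction vs DMSO.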

[20] = target: Androgen receptor (Homo sapiens) (UniProt P10275); assay: ATG_AR_TRANS: Attagene TRANS-FACTORIAL HepG2 Assay for human Androgen Receptor (AR) (AID 2282973; active = hit-call score of the fitted dose curve at least 0.9, where 1 is the maximum); conditions: HepG2 Attagene TRANS-FACTORIAL AR reporter transcription
Procedure, shortened: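 Steps: transfect HepG2 with multiple GAL4-UAS reporter transcription units (TRANS format, exogenous NR-Gal4 protein); dose 24 h; isolate RNA, reverse-transcribe, PCR-amplify, FAM-label, HpaI-digest; resolve by capillary electrophoresis. Positive direction vs DMSO.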

Measured: AC50

Transcription factor Sp1 (Homo sapiens), sequence (P08047 whole entry, looked up): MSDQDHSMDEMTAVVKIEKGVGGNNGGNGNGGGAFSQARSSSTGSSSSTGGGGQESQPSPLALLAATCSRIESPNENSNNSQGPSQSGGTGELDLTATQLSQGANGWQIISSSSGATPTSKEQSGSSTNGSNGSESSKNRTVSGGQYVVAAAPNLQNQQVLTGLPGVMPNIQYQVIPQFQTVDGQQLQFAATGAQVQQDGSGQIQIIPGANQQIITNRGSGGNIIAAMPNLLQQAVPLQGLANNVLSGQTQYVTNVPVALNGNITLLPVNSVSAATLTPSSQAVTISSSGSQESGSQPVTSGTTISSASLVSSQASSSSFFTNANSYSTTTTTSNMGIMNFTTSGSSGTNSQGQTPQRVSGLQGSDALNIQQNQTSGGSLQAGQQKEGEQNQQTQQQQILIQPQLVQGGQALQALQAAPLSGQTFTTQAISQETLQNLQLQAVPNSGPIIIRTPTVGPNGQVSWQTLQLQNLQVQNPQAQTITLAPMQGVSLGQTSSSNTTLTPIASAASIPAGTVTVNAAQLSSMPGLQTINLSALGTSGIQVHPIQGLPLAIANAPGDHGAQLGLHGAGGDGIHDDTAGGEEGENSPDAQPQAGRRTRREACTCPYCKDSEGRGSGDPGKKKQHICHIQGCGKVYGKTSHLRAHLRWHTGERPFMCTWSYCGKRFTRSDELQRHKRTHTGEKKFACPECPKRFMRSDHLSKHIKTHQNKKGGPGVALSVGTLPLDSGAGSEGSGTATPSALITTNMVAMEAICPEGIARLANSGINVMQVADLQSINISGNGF
Signal transducer and activator of transcription 3 (Homo sapiens), sequence (P40763 whole entry, looked up): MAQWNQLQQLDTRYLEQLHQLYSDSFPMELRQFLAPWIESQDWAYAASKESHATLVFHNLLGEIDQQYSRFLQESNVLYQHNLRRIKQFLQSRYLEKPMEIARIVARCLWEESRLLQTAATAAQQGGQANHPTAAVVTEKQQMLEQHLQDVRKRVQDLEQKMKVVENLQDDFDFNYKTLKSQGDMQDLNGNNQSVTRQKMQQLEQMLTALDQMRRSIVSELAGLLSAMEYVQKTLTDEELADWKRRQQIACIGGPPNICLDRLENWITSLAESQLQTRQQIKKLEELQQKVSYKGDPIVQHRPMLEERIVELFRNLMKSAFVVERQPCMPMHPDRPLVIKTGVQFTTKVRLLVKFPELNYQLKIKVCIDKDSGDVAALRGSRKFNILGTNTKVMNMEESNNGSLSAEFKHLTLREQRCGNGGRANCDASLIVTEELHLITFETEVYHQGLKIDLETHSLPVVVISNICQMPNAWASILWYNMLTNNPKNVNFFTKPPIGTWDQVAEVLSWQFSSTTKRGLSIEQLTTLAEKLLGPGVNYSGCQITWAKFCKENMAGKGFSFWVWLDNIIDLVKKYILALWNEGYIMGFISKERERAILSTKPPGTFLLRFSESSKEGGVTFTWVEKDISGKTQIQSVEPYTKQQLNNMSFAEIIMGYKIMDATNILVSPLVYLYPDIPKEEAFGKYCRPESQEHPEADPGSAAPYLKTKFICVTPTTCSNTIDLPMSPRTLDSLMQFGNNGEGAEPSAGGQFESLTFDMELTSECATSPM
Nuclear receptor subfamily 1 group I member 3 (Homo sapiens), sequence (Q14994 whole entry, looked up, the tested form may be a part): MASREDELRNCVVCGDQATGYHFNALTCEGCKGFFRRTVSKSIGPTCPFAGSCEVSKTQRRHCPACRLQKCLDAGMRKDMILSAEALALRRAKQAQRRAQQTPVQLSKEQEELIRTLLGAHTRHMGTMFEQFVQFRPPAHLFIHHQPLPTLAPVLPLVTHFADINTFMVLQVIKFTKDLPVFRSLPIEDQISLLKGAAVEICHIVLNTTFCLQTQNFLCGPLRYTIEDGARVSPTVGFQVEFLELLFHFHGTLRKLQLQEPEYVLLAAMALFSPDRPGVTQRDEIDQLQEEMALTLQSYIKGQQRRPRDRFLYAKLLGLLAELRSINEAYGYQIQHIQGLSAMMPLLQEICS
Paired box protein Pax-6 (Homo sapiens), sequence (P26367 whole entry, looked up): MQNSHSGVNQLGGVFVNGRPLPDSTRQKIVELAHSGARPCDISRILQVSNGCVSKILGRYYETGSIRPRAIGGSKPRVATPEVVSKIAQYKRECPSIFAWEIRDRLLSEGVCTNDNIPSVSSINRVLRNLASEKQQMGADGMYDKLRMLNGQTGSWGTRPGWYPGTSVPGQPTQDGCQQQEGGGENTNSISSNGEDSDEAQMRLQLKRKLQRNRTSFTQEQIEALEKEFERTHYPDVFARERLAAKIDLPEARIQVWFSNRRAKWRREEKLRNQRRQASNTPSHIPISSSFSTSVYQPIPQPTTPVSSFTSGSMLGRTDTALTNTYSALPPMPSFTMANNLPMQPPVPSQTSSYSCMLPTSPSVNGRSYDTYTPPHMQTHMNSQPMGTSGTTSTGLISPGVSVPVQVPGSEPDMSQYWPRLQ
X-box-binding protein 1 (Homo sapiens), sequence (P17861 whole entry, looked up, the tested form may be a part): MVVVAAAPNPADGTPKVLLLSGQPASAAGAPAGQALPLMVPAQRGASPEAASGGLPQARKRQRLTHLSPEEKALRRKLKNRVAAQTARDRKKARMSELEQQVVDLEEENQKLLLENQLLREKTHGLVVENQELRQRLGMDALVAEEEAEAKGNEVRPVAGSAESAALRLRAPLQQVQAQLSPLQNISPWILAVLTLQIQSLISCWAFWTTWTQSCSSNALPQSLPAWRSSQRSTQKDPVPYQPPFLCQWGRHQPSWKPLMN
Steroid hormone receptor ERR1 (Homo sapiens), sequence (P11474 whole entry, looked up, the tested form may be a part): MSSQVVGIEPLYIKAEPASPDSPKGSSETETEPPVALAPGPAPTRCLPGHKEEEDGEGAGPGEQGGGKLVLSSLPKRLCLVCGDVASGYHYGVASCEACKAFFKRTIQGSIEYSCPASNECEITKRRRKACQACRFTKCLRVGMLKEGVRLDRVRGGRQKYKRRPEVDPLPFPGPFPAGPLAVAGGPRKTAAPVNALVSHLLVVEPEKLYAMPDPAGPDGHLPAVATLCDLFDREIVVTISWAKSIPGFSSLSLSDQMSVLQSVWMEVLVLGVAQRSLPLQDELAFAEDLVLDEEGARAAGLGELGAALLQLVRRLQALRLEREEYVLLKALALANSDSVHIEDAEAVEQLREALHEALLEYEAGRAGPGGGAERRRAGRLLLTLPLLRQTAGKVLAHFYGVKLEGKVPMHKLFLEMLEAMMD
Estrogen receptor (Homo sapiens), sequence (P03372 whole entry, looked up, the tested form may be a part): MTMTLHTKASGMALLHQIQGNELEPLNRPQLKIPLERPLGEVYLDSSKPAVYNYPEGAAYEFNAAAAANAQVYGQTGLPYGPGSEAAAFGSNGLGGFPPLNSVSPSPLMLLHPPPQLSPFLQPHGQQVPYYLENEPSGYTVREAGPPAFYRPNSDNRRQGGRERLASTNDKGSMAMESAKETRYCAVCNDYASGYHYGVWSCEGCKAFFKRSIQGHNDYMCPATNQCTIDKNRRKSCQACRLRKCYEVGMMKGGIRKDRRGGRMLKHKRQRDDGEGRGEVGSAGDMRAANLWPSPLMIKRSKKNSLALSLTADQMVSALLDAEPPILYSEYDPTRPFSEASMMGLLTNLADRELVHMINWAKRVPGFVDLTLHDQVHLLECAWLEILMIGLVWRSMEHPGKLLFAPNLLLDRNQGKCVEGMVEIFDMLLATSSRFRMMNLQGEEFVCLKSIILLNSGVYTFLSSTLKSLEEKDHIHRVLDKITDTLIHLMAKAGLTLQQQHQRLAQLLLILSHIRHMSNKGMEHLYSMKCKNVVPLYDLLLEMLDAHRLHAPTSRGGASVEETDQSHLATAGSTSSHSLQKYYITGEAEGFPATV
Androgen receptor (Homo sapiens), sequence (P10275 whole entry, looked up, the tested form may be a part): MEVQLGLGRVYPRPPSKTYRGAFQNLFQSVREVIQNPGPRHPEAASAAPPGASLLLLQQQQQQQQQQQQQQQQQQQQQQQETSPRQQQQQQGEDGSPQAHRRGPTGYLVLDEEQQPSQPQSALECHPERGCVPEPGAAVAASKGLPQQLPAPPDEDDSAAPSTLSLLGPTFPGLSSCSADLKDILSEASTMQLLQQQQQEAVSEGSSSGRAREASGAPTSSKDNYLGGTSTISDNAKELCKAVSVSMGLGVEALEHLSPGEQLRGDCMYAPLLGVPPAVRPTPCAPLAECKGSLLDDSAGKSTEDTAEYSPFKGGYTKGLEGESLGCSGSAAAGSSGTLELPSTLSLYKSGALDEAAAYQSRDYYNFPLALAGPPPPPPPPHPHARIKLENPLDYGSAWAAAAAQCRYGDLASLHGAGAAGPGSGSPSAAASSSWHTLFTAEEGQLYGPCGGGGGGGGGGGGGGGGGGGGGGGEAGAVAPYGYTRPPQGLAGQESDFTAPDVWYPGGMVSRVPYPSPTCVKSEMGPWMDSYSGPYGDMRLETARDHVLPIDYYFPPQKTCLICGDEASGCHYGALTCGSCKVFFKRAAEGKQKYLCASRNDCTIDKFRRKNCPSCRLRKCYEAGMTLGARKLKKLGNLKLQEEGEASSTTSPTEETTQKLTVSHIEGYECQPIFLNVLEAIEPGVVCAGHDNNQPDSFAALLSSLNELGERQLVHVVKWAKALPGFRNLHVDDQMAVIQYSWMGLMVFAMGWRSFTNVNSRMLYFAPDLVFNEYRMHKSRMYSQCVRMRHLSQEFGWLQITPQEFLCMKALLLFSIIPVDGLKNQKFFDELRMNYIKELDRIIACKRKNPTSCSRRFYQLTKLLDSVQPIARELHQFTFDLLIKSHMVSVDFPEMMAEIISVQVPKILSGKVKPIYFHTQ

CCOC(=O)[C@]1(c2ccccc2)Oc2ccccc2[C@@H]1N
inactive: [7] | [9] | [13] | [15]
active: [1] 37.6 µM | [2] 13.8 µM | [3] 33 µM | [4] 50.3 µM | [5] 49.6 µM | [6] 12.3 µM | [8] 33 µM | [10] 61.8 µM | [11] 15.6 µM | [12] 15.8 µM | [14] 41.9 µM

O=C(O)C1C2CCC(O2)C1C(=O)O (stereo not given)
active: [1] 123 µM | [16] 68.6 µM | [12] 100 µM
inactive: [4] | [6] | [7] | [8] | [9] | [10] | [11]

[As]#[In]
inactive: [1] | [4] | [6] | [7] | [8] | [9] | [10] | [11] | [14] | [17]
active: [16] 49.9 µM

COP(=S)(OC)SCN1C(=O)c2ccccc2C1=O
active: [16] 26.8 µM
inactive: [1] | [2] | [4] | [6] | [7] | [8] | [9] | [10] | [11] | [15]

Cn1cc(-c2ccccc2)c(=O)c(-c2cccc(C(F)(F)F)c2)c1
active: [16] 4.31 µM | [9] 100 µM
not listed: [3] | [5] | [12] | [13] | [18] | [19] | [20]
inactive: all other assays above

Nc1ccc([N+](=O)[O-])cc1
not listed: [2] | [17] | [19] | [20]
inactive: all other assays above

CC(O)CCO (stereo not given)
not listed: [14] | [15] | [16] | [17] | [18] | [19] | [20]
inactive: all other assays above

O=C(Oc1ccc(Br)cc1)N1CCN2CCC1CC2
active: [16] 26 µM | [9] 43.3 µM
not listed: [3] | [5] | [13] | [18] | [20]
inactive: all other assays above

CC(C)(C)OOC(=O)c1ccccc1
active: [1] 149 µM
inactive: [2] | [3] | [4] | [6] | [7] | [8] | [9] | [10] | [11] | [12]

Nc1ccc(Cl)cc1N
active: [1] 27.4 µM | [16] 26.1 µM | [3] 27.7 µM | [4] 26.8 µM | [8] 9.74 µM | [12] 27.3 µM | [14] 21 µM
not listed: [2] | [5] | [15] | [18] | [19]
inactive: all other assays above
